Bioassay records: PubChem, National Center for Advancing Translational Sciences (NCATS)
KDM5B inhibitor: blocks human KDM5B histone demethylase activity. KDM5B demethylase, FDH-coupled NADH fluorescence (FDH is formaldehyde dehydrogenase). AID 1347165. Q9UGL1. Potency, µM (highest dose often 57.7 µM), most hits filed as inhibitors. 2.6% of 220,000 active; active = well fitted inhibition curve with a large enough effect; note: 0% is about no effect; nearly all actives have a fitted effect of over 70% in size
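qHTS format, multiple compound concentrations. Buffer 50 mM HEPES pH 7.5/0.01% Tween-20; 200 nM KDM5BΔAP final; 10 min compound preincubation; substrate-mix levels 12.5 µM peptide, 25 µM α-KG, 0.25 mM NAD⁺; 30 min RT; ΔRFU.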
* = called active by the depositor; i = inactive. Shown is part of a subset that was picked to be rich in hits. Potency is the fitted concentration of half-maximal effect.

SMILES	KDM5B inhibitor
O=[N+]([O-])c1cccc2nc(/C=C/c3ccccc3C(F)(F)F)ccc12	i
CCc1nnc(NC(=O)Cn2ccc3ccc(Cl)cc32)s1	i
Cc1cc(C)cc(-c2nnc(SCc3nc4ccccc4o3)o2)c1	i
CC1(C)C2CCC1(C)C(OC(=O)C[N+]1(C)CCOCC1)C2 (stereo not given)	i
O=[S+]([O-])(c1ccc(Cl)cc1)c1nnn2c1nc(NC1CC1)c1ccccc12	i
Cc1csc(NC(=O)c2nc3c(o2)CCN(Cc2cccc(F)c2)CC3)n1	i
O=C(NCCC1CCCCC1)c1ccc2nccn2c1	28µM*
Cc1ccc(Nc2nc(CSc3nnc4n3CCCCC4)cs2)cc1	i
Cn1cc(CN2CCN(c3cnccn3)CC2)c(-c2ccc(C3CCCCC3)cc2)n1	28µM*
Cc1[nH]c2ccccc2c1CC(=O)NC1CCS(=O)(=O)C1 (stereo not given)	i
COc1cccc([C@H]2CN(C(=O)c3c(C)nn4c(C)cc(C)nc34)C[C@@H]2N)c1	28µM*
O=C(Cn1c(=O)nc(-c2ccccc2)c2ccccc21)NCc1ccc(F)cc1	i
Cc1ccc(-c2cn3c(n2)N(C(=O)c2nc4ncccn4n2)CCC3)cc1	i
O=C(Nc1cccn2nc(C3CCC3)nc12)c1cccc(C(F)(F)F)c1	i
CCCCc1[nH]nc2c1C1(C(=O)Nc3ccc(Cl)cc31)C(C#N)=C(N)O2 (stereo not given)	i
CCSC1=N/C(=C\c2ccc(OC)c(C)c2)C(=O)S1	i
Cn1nccc1C(=O)N1C[C@@H](COCC2CC2)[C@H](c2ccccn2)C1	i
Cn1nc(C(=O)NC2CCS(=O)(=O)C2)c2ccccc2c1=O (stereo not given)	i
Cc1cnc(C(=O)NC2C[C@H]3CC[C@@H](C2)N3C(=O)C2CCCCC2)cn1 (stereo not given in full)	i
CCNS(=O)(=O)c1ccc(C(=O)N2CCCC2c2ccc3c(c2)OCCO3)cc1 (stereo not given)	i
O[C@H]1[C@H](NCc2ccc(Cl)cc2)[C@@H](c2ccc(N3CCOCC3)nc2)C[C@H]1O	40µM*
C/C=C/Cn1c(SCC(N)=O)nc2c1c(=O)[nH]c(=O)n2C	i
Clc1ccc(Cl)c(Oc2ccc3nnnn3n2)c1	i
COc1ccccc1-c1nc(-c2nnn3c2COC(c2ccc(C)cc2)C3)no1 (stereo not given)	13µM*
O=C(CC1CCN(S(=O)(=O)c2cccnc2)C1)NCc1ccccc1 (stereo not given)	i
SMILES	KDM5B inhibitor
CC(=O)Nc1ccc(NC(=O)c2csc(NCCC(C)C)n2)cc1	i
CCCn1c(C)cc(C(=O)CSc2nnc(C(C)Oc3ccccc3F)o2)c1C (stereo not given)	i
O=C(CSc1nnc(N2CCOCC2)n1-c1cccc(F)c1)Nc1ccc2c(c1)OCCO2	i
O=C(O)c1ccc(Cc2ccccc2)o1	i
CC(NC(=O)C1CCCN(c2cnc3nccnc3c2)C1)c1ccccn1 (stereo not given)	i
CCn1cc(S(=O)(=O)N2C[C@@H](C(=O)NC)[C@H](c3n[nH]c(C)n3)C2)cn1	i
C[C@]1(CO)[C@H]2Cc3sc(NC(=O)c4ccco4)nc3[C@@H](CC(=O)NCc3cccnc3)[C@]2(C)CC[C@H]1O	i
COc1ccc(NC(=O)c2sc3nc4c(c(-c5ccco5)c3c2N)CCC4)cc1	i
Cc1noc(-c2nc(-c3ccccc3C)no2)n1	i
CC(=O)NC12CC3CC(C1)CC(C(=O)NCCc1ccc(F)cc1)(C3)C2	i
CN(C)CCN(C)C(=O)c1ccc2c(c1)NC(C)(CCCCc1ccccc1)CO2 (stereo not given)	i
O=C(NCc1ccco1)[C@@H]1Cc2nc[nH]c2CN1Cc1cc2ccccc2o1	i
Cc1oc(-c2ccccc2)nc1CS(=O)CC(=O)N1CCc2ccccc21 (stereo not given)	i
CCc1noc(-c2cccn3c(CNC(=O)c4ccoc4)nnc23)n1	14µM*
COC[C@@H]1CN(C(=O)c2ccc(OC)cc2C)C[C@H]1c1ccncc1	i
O=C(O)C1=NOC2CN(Cc3c(F)cccc3Cl)CC12 (stereo not given)	i
Cc1noc(-c2ccc(OC3CN(C(=O)Nc4ccccc4)C3)cc2)n1	i
COc1ccc(OC)c(NC(=O)c2nnn3c2COC(c2ccc(Cl)cc2)C3)c1 (stereo not given)	i
COc1ccc2cc(C(=O)N3CCN(C)CC3)[nH]c2c1	i
Cc1ccc(-c2ccc3ncn(Cc4ccccn4)c(=O)c3n2)c(C)c1	32µM*
Cc1ccc(C(CC(=O)Nc2ccc(F)cc2)c2c[nH]c3ccccc23)cc1 (stereo not given)	i
CC1CCN(CC2CCCCCN2)CC1 (stereo not given)	i
CC(=O)N1CCN(c2cc(-c3noc([C@@H]4CCCN4Cc4ccc(N(C)C)cc4)n3)ccn2)CC1	28µM*
COc1ccc(-c2cc3c(=O)n(CCNC(=O)c4ccccc4C)ccn3n2)cc1	20µM*
O=C(Nc1ccc(Cl)cn1)c1cccc(OCc2ccccc2)c1	i
SMILES	KDM5B inhibitor
COCCCNC(=O)CSCc1nc(-c2ccccc2C)oc1C	i
CN=C(NC)NCc1cccc(Br)c1	i
CCn1c(SCc2ccc(F)cc2Cl)nnc1-c1cnccn1	i
Cc1cn2nc(C(=O)NCc3cccc(Cl)c3)cc2c(N(C)Cc2ccccc2)n1	25µM*
CCCc1ccc(S(=O)(=O)N2C[C@@H]3C(=O)N(C(CC)c4cccs4)C(=O)[C@@H]3C2)cc1 (stereo not given in full)	i
O=C(CC1CCCCN(Cc2ccccc2)C1=O)NCc1ccc(F)cc1 (stereo not given)	i
COc1ccc(-c2cc3c(ccn3C)c(C(=O)NCc3cccnc3)n2)cc1OC	35µM*
O=C([C@@H]1C[C@H](F)CN1S(=O)(=O)Cc1ccccc1F)N1CCc2ccccc2C1	i
CC(C)CCNC(=O)c1ccc2c(Cl)c3c(nc2c1)CCCC3	i
CC(C)OCc1ccccc1CNS(=O)(=O)c1ccc(Br)cc1Cl	i
CN1CC2(CCCN(Cc3cc4ccccc4o3)C2)OC1=O (stereo not given)	i
Cc1noc(C)c1-c1cc2cc(CN(C)C)oc2c(Nc2ccncn2)n1	i
COC(=O)CNC(=O)c1nc(-c2ccccc2OC)c2cnccn12	100µM*
O=C1COc2ccc(-c3ccc(F)cc3)nc2CN1Cc1ccccc1F	i
CCCCCCC/C=N/NC(=O)CCCCCCCCCCC	i
Cc1ccc(Nc2ncncc2-c2nc(-c3ccccc3)no2)c(F)c1	i
NC(=O)c1ccccc1NC(=O)C(=O)c1c[nH]c2ccccc12	i
CC1(C(=O)N2CCC(c3ccccc3)CC2)CCOCC1	i
CCC(CC)C(=O)Nc1nn2c(CC(C)C)nnc2s1	i
COc1ccc(Nc2oc(-c3ccccc3C)nc2C#N)cc1	i
N#Cc1ccc(-c2ccc(OC(=O)CCC(=O)c3cccs3)cc2)cc1	i
CC(C)(C)CC(=O)N1CCN2C(=O)c3cc(-c4cccc(C(F)(F)F)c4)ccc3NC(=O)[C@H]2C1	i
O=C(O)c1cccc(C2CCCN(C(=O)c3ccc4c(c3)ncn4CCO)C2)c1 (stereo not given)	i
CCCCCC(=O)Nc1nc2c(s1)C[C@@H]1[C@](C)(CO)[C@H](O)CC[C@@]1(C)[C@@H]2CC(=O)N[C@H](C)c1ccccc1	i
O=C(NCC1(c2ccccc2)CCC1)C12CC3CC(CC(C3)C1)C2	i
COc1ccc(CNC23CC4CC(CC(C4)C2)C3)c2ccccc12	i
N#Cc1ccc(C(=O)/C=C/c2cccs2)cc1	i
COc1ccccc1-c1nc(C(=O)NCc2ccc(F)cc2)n2ccncc12	89µM*
O=C(C1CCN(C(=O)N2CC3CC(C2)[C@H]2CCCC(=O)N2C3)CC1)N1CCN(c2ccccn2)CC1 (stereo not given in full)	25µM*
